Where “and” joins values, the source holds several entries; their conditions need not be identical. Equal values may be shown once. Results filed as inconclusive are left out. Entries that show only a call come without a potency. More than one record can exist for a structure, and the calls need not agree. Calls of active or inactive are those of the source. Calls come from the whole dose curve; as a rule, active = well fitted cell-killing curve with a large enough effect in the repeat runs; inconclusive = weak or mixed curves; inactive = flat fitted curve, though single readings scatter.
Assay: qHTS RealTime-Glo MT Cell Viability Assay in HepG2 cells - 16 hour (AID 1224885); note: nearly all actives have a fitted effect of over 50% in size
Details: RealTime-Glo luminescence; series mostly up to 76.8 µM
Description: U.S. Tox21 Program National Center for Advancing Translational Sciences [NCATS] NIH Chemical Genomics Center [NCGC] U.S. Environmental Protection Agency [EPA] National Institutes of Environmental Health Sciences [NIEHS] National Toxicology Program [NTP] U.S. Food and Drug Administration [FDA] Tox21 Assay Overview: Measure of cell viability is critical in the cell-base assay. Analysis of cell viability is necessary for the characterization of cell responses to cytotoxic drugs and environmental stress. A RealTime-Glo MT Cell Viability Assay to monitor cell viability in real time of continues cell culture during 40 hours of compound treatment was used to screen Tox21 10K library compounds in HepG2 cells. The RealTime-Glo MT Cell Viability Assay is a nonlytic, homogeneous, bioluminescent method to measure cell viability in real time using a simple, plate-based method. The assay involves adding NanoLuc luciferase and a cell-permeant prosubstrate to cells in culture. Viable cells reduce the proprietary prosubstrate to generate a substrate for NanoLuc luciferase. This substrate diffuses from cells into the surrounding culture medium, where it is rapidly used by the NanoLuc Enzyme to produce a luminescent signal. The signal correlates with the number of viable cells, making the assay well suited for cytotoxicity studies.
Tox21 Assay Protocol Summary: The mixture of HepG2 cell suspension and reagents were dispensed at 600cells/6 ul/well in 1536-well tissue culture treated black solid bottom plates using a Multidrop dispenser. After the assay plates were incubated at a 37 C/5% CO2 incubator for 5 hours, 23 nL of compounds dissolved in DMSO, positive and negative controls was transferred to the assay plate by a pintool work station. The plates were incubated at 37 C for 40 hours. The luminescence intensity were measured at 0h, 8h, 16h, 24h, 32h and 40h time points using ViewLux plate reader during compound treatment.
With `C1COC(NC(C2CC2)C2CC2)=N1` the Potency was “inactive”. With `CC1=C(C=O)C(C)(C)CC=C1` the Potency was “inactive”. In the case of `CC(C)CCCCCCc1ccc(O)cc1`, the Potency is reported as “inactive”. For `O=Nc1ccc(Nc2ccccc2)cc1`, the Potency was 43.6 µM (active). With `c1ccc2c(c1)-c1cccc3c1c-2cc1ccccc13` the Potency was “inactive”. For `CCN(CC)C(=S)SSC(=S)N(CC)CC`, the Potency was 0.141 µM (active). For `O=C(O)CCc1ccccc1`, the Potency was “inactive”. With `CC(C)(C)NCC(O)c1cc(O)cc(O)c1` (stereo not given) the Potency was “inactive”. In the case of `Cc1cccc([N+](=O)[O-])c1C(=O)O`, the Potency is reported as “inactive”. For `CC(=O)OCCOCCOCCOC(C)=O`, the Potency was “inactive”. In the case of `Cc1ccnc2c1NC(=O)c1cccnc1N2C1CC1`, the Potency is reported as “inactive”. In the case of `CC(=O)Nc1ccc(C(=O)CCl)cc1`, the Potency is reported as “inactive”. In the case of `CCC(CO)(CO)COCC(CC)(CO)CO`, the Potency is reported as “inactive”. With `Cc1occc(=O)c1OC(=O)C(C)C` the Potency was “inactive”. For `O=C(O)CP(=O)(O)O`, the Potency was “inactive”. For `NCCCCCC(=O)O`, the Potency was “inactive”. With `C/C=C/c1ccc(OCC)c(O)c1` the Potency was “inactive”. For `O=C1NCC2(CCN(CCc3ccccc3)CC2)O1`, the Potency was “inactive”. For `CCCCC(CC)COC(=O)CC(C(=O)OCC(CC)CCCC)S(=O)(=O)O` (stereo not given), the Potency was “inactive”. For `[Cl][In]([Cl])[Cl]`, the Potency was “inactive”. In the case of `c1cnc2cc3c(cc2n1)C1CNCC3C1`, the Potency is reported as “inactive”. In the case of `O=C(OCc1ccccc1)c1ccc(O)cc1`, the Potency is reported as “inactive”. In the case of `Oc1c(Cl)cc(Cl)c(Cl)c1Cc1c(O)c(Cl)cc(Cl)c1Cl`, the Potency is reported as “inactive”. With `CCCCCCCCCCCCc1ccccc1O` the Potency was “inactive and 34.7 µM (active)”. For `O=C1CC2(CCCC2)CC(=O)N1CCCCN1CCN(c2ncccn2)CC1`, the Potency was “inactive”. For `CC(COc1ccccc1)N(CCCl)Cc1ccccc1` (stereo not given), the Potency was “inactive”. With `CCCCC/C=C/CC1CC(=O)OC1=O` (stereo not given) the Potency was “inactive”. In the case of `O=C(O)c1cc(Cl)cc(Cl)c1`, the Potency is reported as “inactive”. In the case of `CN1C(=O)c2ccc([N+](=O)[O-])cc2C1=O`, the Potency is reported as “inactive”. With `CCOC(=O)C(C)C(C)=O` (stereo not given) the Potency was “inactive”. In the case of `CCCCN(CCO)CCCC`, the Potency is reported as “inactive”. With `CC(=O)N[C@@H](CS)C(=O)O` the Potency was “inactive”. With `CC(C(O)c1ccc(O)cc1)N1CCC(Cc2ccccc2)CC1` (stereo not given) the Potency was “inactive”. In the case of `N[C@@H]1CONC1=O`, the Potency is reported as “inactive”. With `NCCO` the Potency was “inactive”. For `c1ccc2cc3c(ccc4ccccc43)cc2c1`, the Potency was “inactive”. In the case of `CNC1(C)C2CCC(C2)C1(C)C` (stereo not given), the Potency is reported as “inactive”. In the case of `COc1cc(C(=S)N2CCOCC2)ccc1O`, the Potency is reported as “inactive”. With `Cc1cccc(O)c1C` the Potency was “inactive”. With `NC12CC3CC(CC(C3)C1)C2` the Potency was “inactive”.

— PubChem BioAssay (Tox21)
Potency is the fitted concentration of half-maximal effect.
